From PubChem BioAssay (NCATS) come the findings set out here.

Assay [1] is described as follows: Quantitative High-Throughput drug screen in 47 multiple myeloma cell lines against the NCATS MIPE library collection: KMS34_JCRB cell viability assay (AID 1918985). Further: potency means the concentration at half of the fitted maximal effect; nearly all actives have a fitted effect of over 40% in size. In outline:
(§1)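 500 cells/well; MIPE 4.0 drugs pin-transferred; 48 h, 37C, 5% CO2. CellTiter-Glo, 5 min RT, luminescence. Controls: DMSO 100%, media 0%.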

Assay [2] is described as follows: Quantitative High-Throughput drug screen in 47 multiple myeloma cell lines against the NCATS MIPE library collection: OCIMY7_PLB cell viability assay (AID 1918987). Further: potency means the concentration at half of the fitted maximal effect; nearly all actives have a fitted effect of over 65% in size. In outline:
as §1

Assay [3] can be described thus: Quantitative High-Throughput drug screen in 47 multiple myeloma cell lines against the NCATS MIPE library collection: OCIMY5_PLB cell viability assay (AID 1918988). Further: potency means the concentration at half of the fitted maximal effect; nearly all actives have a fitted effect of over 65% in size. In outline:
as §1

The nature of assay [4]: Quantitative High-Throughput drug screen in 47 multiple myeloma cell lines against the NCATS MIPE library collection: OPM1_PLB cell viability assay (AID 1918989). Further: potency means the concentration at half of the fitted maximal effect; nearly all actives have a fitted effect of over 40% in size. In outline:
as §1

The nature of assay [5]: Quantitative High-Throughput drug screen in 47 multiple myeloma cell lines against the NCATS MIPE library collection: U266_ATCC cell viability assay (AID 1919864). Further: potency means the concentration at half of the fitted maximal effect; nearly all actives have a fitted effect of over 35% in size. In outline:
as §1

Assay [6] in a line: Quantitative High-Throughput drug screen in 47 multiple myeloma cell lines against the NCATS MIPE library collection: XG6_PLB cell viability assay (AID 1919865). Further: potency means the concentration at half of the fitted maximal effect; nearly all actives have a fitted effect of over 40% in size. In outline: as §1
A short description of assay [7]: Quantitative High-Throughput drug screen in 47 multiple myeloma cell lines against the NCATS MIPE library collection: VP6_DJ cell viability assay (AID 1919867). Further: potency means the concentration at half of the fitted maximal effect; nearly all actives have a fitted effect of over 40% in size. In outline:
as §1

Assay [8] in a line: Quantitative High-Throughput drug screen in 47 multiple myeloma cell lines against the NCATS MIPE library collection: UTMC2_PLB cell viability assay (AID 1919868). Further: potency means the concentration at half of the fitted maximal effect; nearly all actives have a fitted effect of over 55% in size. Conditions: CellTiter-Glo ATP luminescence, 48 h; viability (% of DMSO control): at 45.8 µM (top of the series) unless noted. In outline: as §1
(ATP-based viability assays read luminescence as a measure of living cells.)

Assay [9] in a line: Quantitative High-Throughput drug screen in 47 multiple myeloma cell lines against the NCATS MIPE library collection: PE2_PLB cell viability assay (AID 1919869). Further: potency means the concentration at half of the fitted maximal effect; nearly all actives have a fitted effect of over 35% in size. In outline:
as §1

The nature of assay [10]: Quantitative High-Throughput drug screen in 47 multiple myeloma cell lines against the NCATS MIPE library collection: PCM6_Riken cell viability assay (AID 1919870). Further: potency means the concentration at half of the fitted maximal effect; nearly all actives have a fitted effect of over 30% in size. In outline: as §1
Assay [11] is described as follows: Quantitative High-Throughput drug screen in 47 multiple myeloma cell lines against the NCATS MIPE library collection: RPMI8226_ATCC cell viability assay (AID 1919871). Further: potency means the concentration at half of the fitted maximal effect; nearly all actives have a fitted effect of over 30% in size. In outline:
as §1

Assay [12] is described as follows: Quantitative High-Throughput drug screen in 47 multiple myeloma cell lines against the NCATS MIPE library collection: KMS11_JCRBsus cell viability assay (AID 1919873). Further: potency means the concentration at half of the fitted maximal effect; nearly all actives have a fitted effect of over 50% in size. In outline: as §1
Assay [13] can be described thus: Quantitative High-Throughput drug screen in 47 multiple myeloma cell lines against the NCATS MIPE library collection: KMS28BM_JCRB cell viability assay (AID 1919874). Further: potency means the concentration at half of the fitted maximal effect; nearly all actives have a fitted effect of over 35% in size. In outline:
as §1

A short description of assay [14]: qHTS drug screen for cell cycle checkpoint inhibitors in PARPi-resistant BRCA-mutant ovarian cancer cell lines. (AID 1963452; calls by dose curve). The settings on record: PEO1/OlaR viability, CellTiter-Glo luminescence, 96 h, stronger effect = lower value. In outline:
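PEO1, PEO4 and PEO1/OlaR ovarian cancer cells, 600 per well, exposed 96 h at 37C to a dilution series. Viability read by CellTiter-Glo luminescence, normalized to DMSO and empty wells; activity summarized as Z-AUC.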
On the technique in general: In qHTS, concentration-response curves come from the screen itself.

Assay [15] is described as follows: Quantitative High-Throughput drug screen in 47 multiple myeloma cell lines against the NCATS MIPE library collection: XG1_PLB cell viability assay (AID 1919866). Further: potency means the concentration at half of the fitted maximal effect; nearly all actives have a fitted effect of over 35% in size. In outline:
as §1

Assay [16] is described as follows: Quantitative High-Throughput drug screen in 47 multiple myeloma cell lines against the NCATS MIPE library collection: OPM2_DSMZ cell viability assay (AID 1919872). Further: potency means the concentration at half of the fitted maximal effect; nearly all actives have a fitted effect of over 30% in size. In outline: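 Myeloma cells (500 per well) were exposed to MIPE 4.0 compounds by pin transfer and incubated 48 hours at 37C, 5% CO2. Viability was read as ATP by CellTiter-Glo luminescence, normalised to DMSO (100%) and media-only (0%) wells.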

The nature of assay [17]: qHTS for identification of novel therapeutic agents for treatment of microphthalmiaassociated transcription factor (MiT) renal cell carcinoma (RCC) (AID 1963991; calls by dose curve; further: potency means the concentration at half of the fitted maximal effect). Conditions: CellTiter-Glo, 48 h; for Potency: active = Z-AUC below -0.8 in all three lines; for z-score: stronger effect = lower value. In outline:
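Three TFE3-fusion RCC lines (UOK109, UOK124, UOK145), 500 cells/well in complete medium, were treated with MIPE 4.0 compounds for 48 hours at 37 C. Viability was by CellTiter-Glo luminescence, normalized to DMSO (100%) and empty wells (0%); curves fitted over 11 concentrations.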

The nature of assay [18]: Quantitative High-Throughput drug screen in 47 multiple myeloma cell lines against the NCATS MIPE library collection: SKMM1_PLB cell viability assay (AID 1919863). Conditions: SKMM1 myeloma viability, CellTiter-Glo ATP, 48 h; viability: stronger effect = lower value. In outline:
as §1

[19] abbreviates: measured here: PEO1 parental Z-AUC.
[20] abbreviates: TFE3-RCC UOK109 viability, measured here: UOK109 Z-AUC.
Where [21] appears, read: TFE3-RCC viability, measured here: UOK124 Z-AUC.
[22] abbreviates: TFE3-RCC viability, measured here: UOK145 Z-AUC.

Molecules are shown by their SMILES. Results filed as inconclusive are left out. Calls of active or inactive are those of the source. Unless noted, the call rests on the fitted dose curve; in most records, active means well fitted cell-killing curve with a large enough effect; inconclusive means small, poorly fitted or top-dose-only effect, or effect the other way; inactive means no such curve, though single readings can be large or run the other way.

Consider `CCN(CC)CCNC(=O)c1ccc2nc(-c3ccccc3)c(-c3ccc(CN4CCC(n5c(=O)[nH]c6ccccc65)CC4)cc3)nc2c1`, for which the Potency is 20.9 µM (active) in assay [1]; 1.05 µM (active) in [2]; 10.5 µM (active) in assay [3]; 0.743 µM (active) in assay [4]; 8.33 µM (active) in assay [5]; 0.296 µM (active) in [6]. Also, the Potency in assay [7] was 0.372 µM (active); in assay [8], 1.32 µM (active); in assay [9] it was 1.05 µM (active); in [10] it was 0.332 µM (active); in assay [11], 20.9 µM (active); in assay [12], 2.35 µM (active). Also, the Potency in [13] is 16.6 µM (active). Further, the Z-AUC in [14] is -1.13 (inactive); in assay [14] (setting [19]), -1.23; in assay [14] (measured here: PEO4 Z-AUC), -1.53.
Regarding `CC(C)(O)c1cc2nc(-c3cnc(N)nc3)nc(N3CCOCC3)c2s1`, the Potency in [1] is 0.0372 µM (active); in assay [2], 0.372 µM (active); in assay [3] it was 0.105 µM (active); in [4] it was 0.166 µM (active); in [5], 0.105 µM (active); in assay [6], 0.264 µM (active). Besides, the Potency is 0.118 µM (active) in assay [15]; 0.0833 µM (active) in [7]; 0.105 µM (active) in assay [9]; 0.743 µM (active) in assay [10]; 0.0469 µM (active) in assay [11]; 0.187 µM (active) in assay [16]. In addition, the Potency in [12] was 0.0187 µM (active); in assay [13] it was 0.0662 µM (active); in assay [17] (TFE3-RCC UOK109 viability), 0.0332 µM (active). The values for the Z-AUC in [14], in [14] (setting [19]) and in assay [14] (measured here: PEO4 Z-AUC) were -1.37 (inactive), -1.91 and -1.8, respectively. For the same compound, the z-score is -2.49 in assay [17] (setting [20]), -0.824 in [17] (setting [21]) and -2.51 in assay [17] (setting [22]).
As to `Nc1cccc(-c2cc3c(Oc4cccc(O)c4)ncnc3[nH]2)c1`, the Potency was 18.7 µM (active) in [1]; 2.64 µM (active) in assay [2]; 23.5 µM (active) in assay [3]; 20.9 µM (active) in assay [4]; 2.09 µM (active) in assay [6]; 14.8 µM (active) in [9]. In addition, the Potency in assay [10] was 16.6 µM (active); in assay [12] it was 7.43 µM (active); in assay [13], 20.9 µM (active). The figures for the Z-AUC in [14], in assay [14] (setting [19]) and in assay [14] (measured here: PEO4 Z-AUC) were -0.838 (inactive), -0.58 and -0.859, respectively.
`C=CC(=O)Nc1cccc(Oc2nc(Nc3ccc(N4CCN(C)CC4)cc3)ncc2Cl)c1`: the Potency in [1] is 9.35 µM (active); in assay [2] it was 0.209 µM (active); in assay [3] it was 3.32 µM (active); in assay [4] it was 1.05 µM (active); in [18], 18.7 µM (active); in assay [15], 13.2 µM (active). Besides, the Potency in [7] was 5.9 µM (active); in assay [8], 6.62 µM (active); in assay [9], 5.9 µM (active); in assay [10] it was 16.6 µM (active); in assay [16], 11.8 µM (active); in assay [12], 1.05 µM (active). The Potency in assay [13] was 14.8 µM (active); in assay [17] (TFE3-RCC UOK109 viability), 0.833 µM (active). The Z-AUC in assay [14] was -0.847 (inactive); in [14] (setting [19]), -0.559; in assay [14] (measured here: PEO4 Z-AUC), -0.604. Further, the z-score in assay [17] (setting [20]) was -2.72; in [17] (setting [21]) it was -0.851; in [17] (setting [22]), -2.36.
Regarding `O=C(c1ccc(Nc2nccc(-c3cc4ccccc4s3)n2)cc1)N1CCC(N2CCCC2)CC1`, the Potency in [1] is 11.8 µM (active); in assay [2], 2.35 µM (active); in [3] it was 8.33 µM (active); in assay [4], 5.26 µM (active); in assay [5] it was 14.8 µM (active); in assay [15], 4.69 µM (active). The Potency was 3.32 µM (active) in assay [7]; 6.62 µM (active) in [8]; 7.43 µM (active) in [9]; 1.87 µM (active) in [10]; 20.9 µM (active) in assay [11]; 20.9 µM (active) in assay [16]. Besides, the Potency in assay [12] was 5.9 µM (active); in assay [13] it was 9.35 µM (active). The Z-AUC in assay [14] was 0.507 (inactive); in [14] (setting [19]), 0.645; in assay [14] (measured here: PEO4 Z-AUC), 0.0416.
